# From publication PMC7862700, “An all-to-all approach to the identification of sequence-specific readers for epigenetic DNA modifications on cytosine”
# Assays:
# Assay in all cases: DAPPL (digital affinity profiling via proximity ligation, sequencing); 10 mM Tris-HCl pH 7.5, 50 mM NaCl, 1 mM DTT, 4% glycerol, room temperature, 30 min; GST-TFs on glutathione beads, 16-mer random dsDNA library, 0.1% formaldehyde crosslink after washing; high values mean tight binding
# Conditions in all cases: protein: recombinant; tags: N-terminal GST; dsDNA, one strand shown
# ERF = target: T1, ERF (Homo sapiens, UniProt P50548 1-548)
# T1 sequence: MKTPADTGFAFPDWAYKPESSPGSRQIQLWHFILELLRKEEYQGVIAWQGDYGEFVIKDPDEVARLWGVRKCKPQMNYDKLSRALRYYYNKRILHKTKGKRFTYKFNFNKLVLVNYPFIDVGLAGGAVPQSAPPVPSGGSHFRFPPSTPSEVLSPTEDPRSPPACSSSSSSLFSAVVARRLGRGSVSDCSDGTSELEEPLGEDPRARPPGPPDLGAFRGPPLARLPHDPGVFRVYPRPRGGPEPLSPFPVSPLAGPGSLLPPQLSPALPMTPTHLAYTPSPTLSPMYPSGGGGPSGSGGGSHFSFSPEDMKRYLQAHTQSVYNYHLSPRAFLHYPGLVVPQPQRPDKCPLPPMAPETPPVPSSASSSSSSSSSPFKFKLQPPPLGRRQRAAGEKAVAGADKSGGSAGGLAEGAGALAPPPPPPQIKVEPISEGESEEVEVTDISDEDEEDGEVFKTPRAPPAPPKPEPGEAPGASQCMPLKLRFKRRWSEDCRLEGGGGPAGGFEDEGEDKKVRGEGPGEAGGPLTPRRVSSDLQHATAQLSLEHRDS
# Summary of the method: (§1)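 Binding signal is given per hexamer as its read frequency for a factor divided by its frequency in the tag-only sample. GST-fused human transcription factors were expressed in yeast, captured on glutathione beads, barcoded with DNA and pooled with that sample, then incubated with 200 nmole of a 16-mer random double-stranded DNA library in Tris/NaCl/DTT/glycerol buffer for 30 min at room temperature. The pools were then washed, crosslinked, proximity-ligated, amplified by PCR and sequenced on an Illumina NextSeq500.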
# ETV3L = target: T2, ETV3L (Homo sapiens, UniProt Q6ZN32 1-361)
# T2 sequence: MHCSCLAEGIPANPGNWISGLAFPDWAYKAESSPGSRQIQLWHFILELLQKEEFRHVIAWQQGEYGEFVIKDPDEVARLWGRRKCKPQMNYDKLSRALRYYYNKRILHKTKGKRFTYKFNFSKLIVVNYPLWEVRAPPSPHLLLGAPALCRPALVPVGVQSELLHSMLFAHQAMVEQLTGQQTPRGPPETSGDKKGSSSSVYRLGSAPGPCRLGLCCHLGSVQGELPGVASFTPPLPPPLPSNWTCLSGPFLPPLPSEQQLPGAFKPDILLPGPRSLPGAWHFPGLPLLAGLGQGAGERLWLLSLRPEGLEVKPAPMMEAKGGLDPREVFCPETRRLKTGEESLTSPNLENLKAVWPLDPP
# Summary of the method: as §1
# ETS2 = target: T3, ETS2 (Homo sapiens, UniProt P15036 1-469)
# T3 sequence: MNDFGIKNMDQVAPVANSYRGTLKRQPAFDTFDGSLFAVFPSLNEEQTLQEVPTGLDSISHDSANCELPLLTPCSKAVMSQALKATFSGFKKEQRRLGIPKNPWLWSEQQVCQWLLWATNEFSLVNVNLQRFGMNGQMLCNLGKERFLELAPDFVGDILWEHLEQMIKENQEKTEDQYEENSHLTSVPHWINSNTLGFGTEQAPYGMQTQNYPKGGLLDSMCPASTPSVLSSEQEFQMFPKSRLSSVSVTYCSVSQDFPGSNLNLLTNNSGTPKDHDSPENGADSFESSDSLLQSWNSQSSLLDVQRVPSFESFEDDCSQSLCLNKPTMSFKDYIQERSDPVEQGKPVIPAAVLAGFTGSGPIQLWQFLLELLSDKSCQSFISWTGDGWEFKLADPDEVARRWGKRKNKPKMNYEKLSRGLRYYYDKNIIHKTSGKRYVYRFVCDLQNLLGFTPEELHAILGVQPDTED
# Summary of the method: as §1
# SPDEF = target: T4, SPDEF (Homo sapiens, UniProt O95238 1-335)
# T4 sequence: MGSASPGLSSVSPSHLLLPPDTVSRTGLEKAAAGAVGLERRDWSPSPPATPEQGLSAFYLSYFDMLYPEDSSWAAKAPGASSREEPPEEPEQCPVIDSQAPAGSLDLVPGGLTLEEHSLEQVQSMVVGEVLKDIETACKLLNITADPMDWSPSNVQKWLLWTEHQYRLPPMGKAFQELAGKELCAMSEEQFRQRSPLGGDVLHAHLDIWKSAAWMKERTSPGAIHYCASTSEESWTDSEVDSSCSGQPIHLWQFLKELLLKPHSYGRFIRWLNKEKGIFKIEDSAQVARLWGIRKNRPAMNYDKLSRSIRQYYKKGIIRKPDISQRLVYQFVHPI
# Summary of the method: as §1
# ETV7 = target: T5, ETV7 (Homo sapiens, UniProt Q9Y603 1-341)
# T5 sequence: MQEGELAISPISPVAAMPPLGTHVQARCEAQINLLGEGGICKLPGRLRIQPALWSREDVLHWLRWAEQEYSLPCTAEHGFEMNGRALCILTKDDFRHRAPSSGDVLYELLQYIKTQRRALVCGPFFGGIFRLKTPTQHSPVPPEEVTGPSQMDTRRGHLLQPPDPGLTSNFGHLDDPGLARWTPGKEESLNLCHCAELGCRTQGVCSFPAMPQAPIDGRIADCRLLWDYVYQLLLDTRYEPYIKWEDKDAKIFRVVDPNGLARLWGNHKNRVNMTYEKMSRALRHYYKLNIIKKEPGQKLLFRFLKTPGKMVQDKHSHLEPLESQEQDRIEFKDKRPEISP
# Summary of the method: as §1
# ELF5 = target: T6, ELF5 (Homo sapiens, UniProt Q9UKW6-2 1-255)
# T6 sequence: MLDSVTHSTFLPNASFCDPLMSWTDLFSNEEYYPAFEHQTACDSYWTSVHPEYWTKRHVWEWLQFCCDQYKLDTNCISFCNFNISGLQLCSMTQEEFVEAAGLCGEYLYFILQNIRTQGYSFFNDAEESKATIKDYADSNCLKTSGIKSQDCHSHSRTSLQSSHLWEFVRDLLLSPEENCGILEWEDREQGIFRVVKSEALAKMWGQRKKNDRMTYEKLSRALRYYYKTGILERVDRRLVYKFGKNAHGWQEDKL
# Summary of the method: as §1
# ETV3 = target: T7, ETV3 (Homo sapiens, UniProt P41162-2 1-143)
# T7 sequence: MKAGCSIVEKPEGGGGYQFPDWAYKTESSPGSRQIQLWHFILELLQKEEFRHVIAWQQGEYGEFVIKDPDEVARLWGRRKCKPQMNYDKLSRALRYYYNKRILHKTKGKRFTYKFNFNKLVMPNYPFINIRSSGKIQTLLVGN
# Summary of the method: as §1
# ETV6 = ETV6 (Homo sapiens, UniProt P41212 1-452)
# Summary of the method: as §1
# Chain of ETV6 (P41212 whole entry): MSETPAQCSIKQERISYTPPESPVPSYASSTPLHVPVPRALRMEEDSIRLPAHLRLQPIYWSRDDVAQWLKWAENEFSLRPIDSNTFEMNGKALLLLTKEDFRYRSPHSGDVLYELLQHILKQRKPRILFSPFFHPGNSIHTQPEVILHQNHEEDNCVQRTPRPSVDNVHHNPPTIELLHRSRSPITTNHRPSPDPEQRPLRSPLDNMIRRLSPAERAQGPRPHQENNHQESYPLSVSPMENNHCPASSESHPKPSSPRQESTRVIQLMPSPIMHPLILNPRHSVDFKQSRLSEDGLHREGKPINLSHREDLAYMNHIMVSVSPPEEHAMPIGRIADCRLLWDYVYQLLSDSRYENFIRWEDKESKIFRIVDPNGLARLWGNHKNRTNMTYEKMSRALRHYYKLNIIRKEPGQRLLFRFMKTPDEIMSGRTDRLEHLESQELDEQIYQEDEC
Sequence,binding signal (ERF),binding signal (ETV3L),binding signal (ETS2),binding signal (SPDEF),binding signal (ETV7),binding signal (ELF5),binding signal (ETV3),binding signal (ETV6)
TCCTGA,"1.26 fold enrichment (6-mer frequency, TF over GST control)","1.43 fold enrichment (6-mer frequency, TF over GST control)","1.59 fold enrichment (6-mer frequency, TF over GST control)","1.69 fold enrichment (6-mer frequency, TF over GST control)","1.32 fold enrichment (6-mer frequency, TF over GST control)","1.92 fold enrichment (6-mer frequency, TF over GST control)","1.71 fold enrichment (6-mer frequency, TF over GST control)","1.51 fold enrichment (6-mer frequency, TF over GST control)"
GTCCCT,"1.22 fold enrichment (6-mer frequency, TF over GST control)","1.16 fold enrichment (6-mer frequency, TF over GST control)","1.31 fold enrichment (6-mer frequency, TF over GST control)","1.37 fold enrichment (6-mer frequency, TF over GST control)","1.22 fold enrichment (6-mer frequency, TF over GST control)","1.23 fold enrichment (6-mer frequency, TF over GST control)","1.26 fold enrichment (6-mer frequency, TF over GST control)","1.21 fold enrichment (6-mer frequency, TF over GST control)"
CGACAT,"1.34 fold enrichment (6-mer frequency, TF over GST control)","1.22 fold enrichment (6-mer frequency, TF over GST control)","1.32 fold enrichment (6-mer frequency, TF over GST control)","1.4 fold enrichment (6-mer frequency, TF over GST control)","1.23 fold enrichment (6-mer frequency, TF over GST control)","1.33 fold enrichment (6-mer frequency, TF over GST control)","1.37 fold enrichment (6-mer frequency, TF over GST control)","1.42 fold enrichment (6-mer frequency, TF over GST control)"
TACTAA,"1.2 fold enrichment (6-mer frequency, TF over GST control)","1.23 fold enrichment (6-mer frequency, TF over GST control)","1.21 fold enrichment (6-mer frequency, TF over GST control)","1.22 fold enrichment (6-mer frequency, TF over GST control)","1.35 fold enrichment (6-mer frequency, TF over GST control)","1.25 fold enrichment (6-mer frequency, TF over GST control)","1.19 fold enrichment (6-mer frequency, TF over GST control)","1.24 fold enrichment (6-mer frequency, TF over GST control)"
CACCTT,"1.33 fold enrichment (6-mer frequency, TF over GST control)","1.14 fold enrichment (6-mer frequency, TF over GST control)","1.24 fold enrichment (6-mer frequency, TF over GST control)","1.31 fold enrichment (6-mer frequency, TF over GST control)","1.12 fold enrichment (6-mer frequency, TF over GST control)","1.21 fold enrichment (6-mer frequency, TF over GST control)","1.31 fold enrichment (6-mer frequency, TF over GST control)","1.25 fold enrichment (6-mer frequency, TF over GST control)"
AGATGC,"1.23 fold enrichment (6-mer frequency, TF over GST control)","1.09 fold enrichment (6-mer frequency, TF over GST control)","1.09 fold enrichment (6-mer frequency, TF over GST control)","1.03 fold enrichment (6-mer frequency, TF over GST control)","1.03 fold enrichment (6-mer frequency, TF over GST control)","1.12 fold enrichment (6-mer frequency, TF over GST control)","1.06 fold enrichment (6-mer frequency, TF over GST control)","1.04 fold enrichment (6-mer frequency, TF over GST control)"
AAGCAC,"1.19 fold enrichment (6-mer frequency, TF over GST control)","1.2 fold enrichment (6-mer frequency, TF over GST control)","1.17 fold enrichment (6-mer frequency, TF over GST control)","1.29 fold enrichment (6-mer frequency, TF over GST control)","1.3 fold enrichment (6-mer frequency, TF over GST control)","1.28 fold enrichment (6-mer frequency, TF over GST control)","1.19 fold enrichment (6-mer frequency, TF over GST control)","1.28 fold enrichment (6-mer frequency, TF over GST control)"
CCATTC,"1.14 fold enrichment (6-mer frequency, TF over GST control)","1.06 fold enrichment (6-mer frequency, TF over GST control)","1.13 fold enrichment (6-mer frequency, TF over GST control)","1.13 fold enrichment (6-mer frequency, TF over GST control)","1.16 fold enrichment (6-mer frequency, TF over GST control)","1.11 fold enrichment (6-mer frequency, TF over GST control)","1.1 fold enrichment (6-mer frequency, TF over GST control)","1.12 fold enrichment (6-mer frequency, TF over GST control)"
TCTATA,"1.15 fold enrichment (6-mer frequency, TF over GST control)","1.09 fold enrichment (6-mer frequency, TF over GST control)","1.2 fold enrichment (6-mer frequency, TF over GST control)","1.15 fold enrichment (6-mer frequency, TF over GST control)","1.1 fold enrichment (6-mer frequency, TF over GST control)","1.08 fold enrichment (6-mer frequency, TF over GST control)","1.06 fold enrichment (6-mer frequency, TF over GST control)","1.07 fold enrichment (6-mer frequency, TF over GST control)"
AACGGC,"1.2 fold enrichment (6-mer frequency, TF over GST control)","1.23 fold enrichment (6-mer frequency, TF over GST control)","1.22 fold enrichment (6-mer frequency, TF over GST control)","1.16 fold enrichment (6-mer frequency, TF over GST control)","1.11 fold enrichment (6-mer frequency, TF over GST control)","1.16 fold enrichment (6-mer frequency, TF over GST control)","1.29 fold enrichment (6-mer frequency, TF over GST control)","1.26 fold enrichment (6-mer frequency, TF over GST control)"
ATGGTC,"1.45 fold enrichment (6-mer frequency, TF over GST control)","1.49 fold enrichment (6-mer frequency, TF over GST control)","1.49 fold enrichment (6-mer frequency, TF over GST control)","1.35 fold enrichment (6-mer frequency, TF over GST control)","1.29 fold enrichment (6-mer frequency, TF over GST control)","1.46 fold enrichment (6-mer frequency, TF over GST control)","1.55 fold enrichment (6-mer frequency, TF over GST control)","1.52 fold enrichment (6-mer frequency, TF over GST control)"
TGACCT,"1.66 fold enrichment (6-mer frequency, TF over GST control)","1.83 fold enrichment (6-mer frequency, TF over GST control)","1.72 fold enrichment (6-mer frequency, TF over GST control)","1.74 fold enrichment (6-mer frequency, TF over GST control)","1.75 fold enrichment (6-mer frequency, TF over GST control)","1.73 fold enrichment (6-mer frequency, TF over GST control)","1.59 fold enrichment (6-mer frequency, TF over GST control)","1.66 fold enrichment (6-mer frequency, TF over GST control)"
TTCGAT,"1.4 fold enrichment (6-mer frequency, TF over GST control)","1.33 fold enrichment (6-mer frequency, TF over GST control)","1.33 fold enrichment (6-mer frequency, TF over GST control)","1.18 fold enrichment (6-mer frequency, TF over GST control)","1.22 fold enrichment (6-mer frequency, TF over GST control)","1.2 fold enrichment (6-mer frequency, TF over GST control)","1.24 fold enrichment (6-mer frequency, TF over GST control)","1.14 fold enrichment (6-mer frequency, TF over GST control)"
TGTTGA,"1.13 fold enrichment (6-mer frequency, TF over GST control)","1.17 fold enrichment (6-mer frequency, TF over GST control)","1.11 fold enrichment (6-mer frequency, TF over GST control)","1.23 fold enrichment (6-mer frequency, TF over GST control)","1.18 fold enrichment (6-mer frequency, TF over GST control)","1.08 fold enrichment (6-mer frequency, TF over GST control)","1.11 fold enrichment (6-mer frequency, TF over GST control)","1.01 fold enrichment (6-mer frequency, TF over GST control)"
CGCTAC,"1.24 fold enrichment (6-mer frequency, TF over GST control)","1.17 fold enrichment (6-mer frequency, TF over GST control)","1.24 fold enrichment (6-mer frequency, TF over GST control)","1.21 fold enrichment (6-mer frequency, TF over GST control)","1.2 fold enrichment (6-mer frequency, TF over GST control)","1.16 fold enrichment (6-mer frequency, TF over GST control)","1.16 fold enrichment (6-mer frequency, TF over GST control)","1.27 fold enrichment (6-mer frequency, TF over GST control)"
